# Source: PubChem BioAssay (NCI)
# The panel holds about 83,000 compounds, 20% with a hit somewhere; the sample as a whole holds those more often.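 For each line, cells grew in 96-well plates with the test compound present at a single concentration for 48 hours.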 Values without a mark were called inactive. Active and inactive are the calls of the source. How the source made its calls: active means growth percent below 10; inactive means the rest.
# Key:
# Experiment in all cases: NCI-60 one-dose screen, 48 h (100 = growth as untreated, 0 = no growth, -100 = all killed)
# Conditions in all cases: 10 µM unless noted
# [1] = system: NCI/ADR-RES ovarian
# [2] = system: T-47D breast
# [3] = system: BT-549 breast
# [4] = system: MDA-MB-435 melanoma
# [5] = system: SW-620 colon
# [6] = system: MCF7 breast
# [7] = system: HCT-116 colon
# [8] = system: HCC-2998 colon
# [9] = system: KM12 colon
SMILES,growth [1],growth [2],growth [3],growth [4],growth [5],growth [6],growth [7],growth [8],growth [9]
CCC(C)(C)[C@H](NC(=O)[C@H]1CCCCN1C)C(=O)N(C)[C@H](C[C@@H](OC(C)=O)c1nc(C(=O)N[C@@H](Cc2ccccc2)C[C@H](C)C(=O)O)cs1)C(C)C,16.8%,76.7%,-34.7% (active),-47.2% (active),26.6%,23.9%,-10% (active),22.2%,4.26% (active)
COC(=O)CCc1c[nH]c2ccc(N(CCCl)CCCl)cc12,52.7%,60.2%,57.4%,74.1%,47.5%,30.9%,53.1%,84%,86.6%
ClC1=C(Cl)C(Cl)(C2(Cl)C(Cl)=C(Cl)C(Cl)=C2Cl)C(Cl)=C1Cl,4.66% (active),-45.4% (active),-12.3% (active),-50.9% (active),-52.8% (active),-40.9% (active),,52.1%,84.5%
CNC(=O)Oc1ccc(N(C)C)cc1C(C)C,107%,101%,73.6%,91.7%,116%,91%,95.9%,,112%
NC(N)=N/N=C\c1c[nH]c2ccc(Br)cc12,87%,36.6%,23.7%,98.1%,101%,75.4%,92%,,94.9%
Oc1ccc2c3c1OC1[C@@H](O)CC[C@@]4(O)[C@@H](C2)N(CC2CCC2)CC[C@]314 (stereo partly drawn),102%,100%,106%,101%,104%,92.5%,99.2%,,104%
CN(C)C(=O)Oc1ccc(Br)cc1,106%,92.4%,103%,104%,109%,88.7%,103%,108%,101%
CC(=O)O[C@H](C[C@H](C(C)C)N(C)C(=O)[C@@H](NC(=O)[C@H]1CCCCN1C)C(C)(C)C)c1nc(C(=O)N[C@@H](Cc2ccccc2)C[C@H](C)C(=O)O)cs1,12.3%,45.6%,-23.6% (active),-47% (active),24.5%,16.4%,,8.37% (active),6.93% (active)
C=CC[Se]C(=O)c1ccccc1OC(C)=O,0.132% (active),-9.76% (active),28.9%,28.7%,11.1%,-5.53% (active),5.71% (active),6.92% (active),-24.1% (active)
COC1OC(CO)C(O)C(O)[CH]1[Hg][O]C(C)=O (stereo not drawn),92.4%,63.8%,103%,93.7%,89%,53.2%,102%,106%,94.5%
COC(=O)C1CCC(NC(=O)c2csc([C@@H](C[C@H](C(C)C)N(C)C(=O)[C@@H](NC(=O)[C@H]3CCCCN3C)C(C)C)OC(C)=O)n2)CC1 (stereo partly drawn),11.8%,64.4%,-20.7% (active),-48.5% (active),28.1%,19.4%,,20.2%,9.7% (active)
COc1ccc(S(=O)(=O)Nc2c(/C=C\c3cc(OC)c(OC)c(OC)c3)ccc(OC)c2O)cc1OC,2.42% (active),100%,20.7%,-52% (active),22.6%,15.7%,12.6%,22.6%,4.9% (active)
ClCCN(CCCl)Cc1ccc(Nc2ccnc3cc(Cl)ccc23)cc1,71.3%,36.2%,65.2%,39.6%,34.3%,18%,36.5%,71%,62.9%
Cn1cccc1C1CC(=O)N(CCC[Se]C#N)C1=O (stereo not drawn),-0.356% (active),71.7%,-93.5% (active),-6.27% (active),56.7%,9.04% (active),,83.1%,12.3%
OCCCCCNC1CCCCC1,103%,95.4%,105%,104%,107%,103%,,104%,111%
CC(C)=CC1C(C(=O)OCc2cccc(Oc3ccccc3)c2)C1(C)C (stereo not drawn),95%,81.5%,100%,91.9%,94.8%,,84.8%,94.5%,97.3%
COc1ccc(C(=O)c2cc(OC)c(OC)c(OC)c2)cc1OC(C)=O,7.97% (active),55.2%,8.56% (active),-16.3% (active),25.1%,,6.24% (active),25.5%,11.2%
N/C(=N\N=C\c1ccc(-c2ccccc2)cc1)N[N+](=O)[O-],19.4%,36.1%,52%,-27.4% (active),20.7%,13.6%,,60.9%,32.1%
COc1cccc2c1c(C(=O)c1ccco1)cn2Cc1ccc(F)cc1,104%,97.2%,116%,148%,109%,99.6%,,102%,116%
CCN(CC)c1ccc2c(c1)OC(N)=C(C#N)C2c1cc(OC)c2c(c1)OCO2 (stereo not drawn),-5.05% (active),57.1%,16.6%,-13% (active),20.6%,14.4%,,-3.32% (active),2.07% (active)
CNC(=O)Oc1ccc2c(c1)OCO2,109%,99.9%,97.1%,103%,107%,95.7%,,106%,101%
O=P(N1CC1)(N1CC1)N1CCc2ccccc21,101%,111%,99.4%,111%,101%,,94.2%,99.5%,113%
CCOP(=O)(NC[C@H]1O[C@](O)(CO)[C@@H](O)[C@@H]1O)OCC,100%,98.1%,87.1%,106%,104%,95.1%,,103%,99.3%
CC(C)[C@]12O[C@H]1[C@@H]1O[C@]13[C@]1(O[C@H]1C[C@H]1c4c(C(=O)c5ccccc5)oc(OC(=O)c5ccccc5)c4CC[C@@]13C)[C@@H]2O,8.83% (active),6.53% (active),-24.3% (active),-87.9% (active),-3.73% (active),,5.12% (active),-15.3% (active),-15.7% (active)
COc1ccc(/C=C\c2cc(OC)c(OC)c(OC)c2)c(NS(=O)(=O)c2ccc(C)cc2)c1O,7.57% (active),96.4%,30.6%,-33.1% (active),24.9%,14.3%,,18.7%,3.96% (active)
COc1cccc(C=NC(Cc2cnc[nH]2)C(=O)O)c1O (stereo not drawn),98.4%,108%,91.1%,84.2%,102%,93.4%,,,104%
COc1ccc2c(c1)c(C1(O)CC(CSC#N)OC1=O)cn2C(=O)c1ccc(Cl)cc1 (stereo not drawn),92.5%,100%,97.6%,98.9%,105%,,97%,95.1%,97.7%
CC[C@]12C=CCN3CC[C@]4(C(=C(C(=O)OC)C1)Nc1cc(OC)c(OC(C)=O)cc14)[C@@H]32,9.28% (active),51.4%,3.35% (active),3.75% (active),15.8%,13.1%,,12.8%,9.09% (active)
NC(=O)C(Br)c1ccccc1 (stereo not drawn),105%,95.3%,77.6%,94.1%,117%,,82.8%,96.4%,96.9%
